PubChem BioAssay
The source made the active and inactive calls.

experiment: E. coli DRC41 culture turbidity changes, primary screen, E. coli filamentation inducer project, strain DRC41, OD650, 48 h (AID 1152);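 further: E. coli MC1000 strain DRC41 lacking acrAB efflux pump and sulA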; conditions: E. coli DRC41 (acrAB sulA), higher = more signal, called active from +8 up or from −8 down

SMILES | z-score
COC(=O)[C@@]1(Cc2ccc(OC)cc2)[C@H]2c3cc(C(=O)N4CCCC4)n(Cc4cc(C)n(C)n4)c3C[C@H]2CN1C(=O)c1ccccc1 | -0.703 (inactive)
C=C(CCCC)C(=O)CC[C@H](OC(C)=O)c1ccc(OCCO)cc1 | 2.2 (inactive)
COc1ccc(C(=O)Nc2cccc(CN3C(=O)[C@]4(O[C@H](CCn5cc([C@H](O)c6ccccc6)nn5)[C@@H]([Si](C)(C)c5ccc(OC)cc5)[C@@H]4C)c4ccccc43)c2)cc1 | 0.959 (inactive)
COCCOC(=O)N1C(=O)[C@@]2(c3cc(C#CC4=CCCCC4)ccc31)[C@H](C(=O)N1CCCCCCC1)[C@H]1C(=O)O[C@H](c3ccccc3)[C@H](c3ccccc3)N1[C@@H]2c1ccc(OCCO)cc1 | -1.1 (inactive)
C=C(CCCC)/C(=C/C[C@H](OC(C)=O)c1ccc(OCCO)cc1)c1cc(C(=O)OC)ccc1OC | 0.564 (inactive)
COc1ccc([Si](C)(C)[C@H]2[C@H](CC(=O)N3CCC[C@H]3CO)O[C@@]3(C(=O)N(Cc4ccc(N5CCC5=O)cc4)c4ccccc43)[C@@H]2C)cc1 | -0.691 (inactive)
[N-]=[N+]=NCc1ccccc1[C@@H]1OC(c2ccc(OCCCO)cc2)=N[C@]1(Cc1ccccc1N=[N+]=[N-])C(=O)NCCN1CCOCC1 | -0.04 (inactive)
O=C1C[C@@](C(=O)NCC(F)(F)F)(c2ccc([N+](=O)[O-])cc2)[C@@H](c2ccc(CO)cc2)N1CC12CC3CC(CC(C3)C1)C2 | -0.0809 (inactive)

experiment: small-molecule binders of probe aLefty1, primary screen, biochemical, small-molecule microarray, 635/667 nm fluorescence (AID 1153); conditions: higher = more signal;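 further: score merges spot fluorescence with signal-to-noise ratio from the scanned slide images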

SMILES | composite z-score
C=CCC(OC(C)=O)[C@@H]1[C@@H](N(Cc2cc3ccccc3o2)C(=O)c2ccc(-c3ccccc3)cc2)c2cc(OCCCO)ccc2N1C(=O)Cc1ccc(OC)cc1 (stereo partly specified) | -0.0547
COCC(=C=CC[C@@H](O)c1ccc(OCCO)cc1)CCO | 0.0391
CC(C)(C)OC(=O)CC[C@]12N=C(c3ccc(OCCCO)cc3)O[C@H]1c1ccccc1N(Cc1ccccc1)C2=O | 0.848
O=C1OCCC/C=C\[C@H]2OC34C=CCN(c5ccc6ccccc6c5)C(=O)[C@H]3N(CCCO)C(=O)[C@@H]4C12 (stereo partly specified) | -0.366
C=C/C=C/[C@@H]1C(=C)CN([C@@H](Cc2ccccc2)C(=O)OC)[C@H]1[C@@H](O)Cc1ccccc1 | -0.0601
O=C1NC(=O)C2C1C=CC(C(O)c1ccccn1)N2Nc1ccc(Cl)cc1Cl (stereo unspecified) | 0.121
CC(C)C[C@@H]1NC(=O)CNC(=O)[C@@]23C(=O)N[C@@H](Cc4ccccc4)C2[C@H](C)[C@@]2(C)O[C@H]2C3/C=C/C/C=C\CNC1=O (stereo partly specified) | -0.0265
CCOC(=O)C1=C[C@@H](c2ccccc2)N(S(=O)(=O)c2ccc(C)cc2)[C@H]1c1ccccc1 | 0.119
[N-]=[N+]=NCc1ccccc1C[C@]1(C(=O)N2CCOCC2)COC(c2ccc(OCCCO)cc2)=N1 | 0.691
COCCOC(=O)N1C(=O)[C@@]2(c3cc(C#Cc4ccc(OC)cc4)ccc31)[C@H](C(=O)NC[C@H](O)c1ccccc1)[C@H]1C(=O)O[C@H](c3ccccc3)[C@H](c3ccccc3)N1[C@@H]2c1ccc(OCCO)cc1 | 0.179
COCCOC(=O)N1C(=O)[C@@]2(c3cc(C#CCC(C(=O)OC)C(=O)OC)ccc31)[C@H](c1ccc(OCCO)cc1)N1[C@H](c3ccccc3)[C@H](c3ccccc3)OC(=O)[C@H]1[C@@H]2C(=O)Nc1nc2ccccc2s1 | 0.129
COCCOC(=O)N1C(=O)[C@@]2(c3cc(C#CCNC(N)=O)ccc31)[C@H](c1ccc(O)cc1)N1[C@H](c3ccccc3)[C@H](c3ccccc3)OC(=O)[C@H]1[C@@H]2C(=O)N1CCN(c2ncccn2)CC1 | -0.191
COc1cc(C(O)C2C=CC3C(=O)N(Cc4ccccc4)C(=O)C3N2n2cnnc2)cc(OC)c1OC (stereo unspecified) | 0.431
CCCCC=C[C@@H](NC(=O)c1ccccc1)c1ccccc1 | 0.0538
COc1ccc([Si](C)(C)[C@@H]2[C@@H](CC(=O)N3Cc4ccccc4C[C@H]3CO)O[C@]3(C(=O)N(c4ccccc4)c4ccccc43)[C@H]2C)cc1 | 0.855
CCOC(=O)C1=CCC(c2ccccc2)N(S(=O)(=O)c2ccc([N+](=O)[O-])cc2)C1 (stereo unspecified) | 0.0451
[N-]=[N+]=NCc1ccccc1[C@@H]1OC(c2ccc(OCCCO)cc2)=N[C@]1(Cc1ccccc1N=[N+]=[N-])C(=O)N1CCCCC1 | 0.358
C=CCN1C(=O)[C@]2(O[C@H](CCO)[C@@H]([Si](C)(C)c3ccc(OC)cc3)[C@@H]2C)c2cc(N3C(=O)COc4ccccc43)ccc21 | 0.142
